About 430 (19%) of roughly 2,300 compounds were called active. A selection follows. Unmarked numbers belong to inactive results.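 The calls were made as follows: active = mean activation across triplicates above the hit threshold derived in the original primary screen (cut at about 15% in these data); inactive = the rest.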

Chain of 5-hydroxytryptamine receptor 2A (Mus musculus) (P35363 whole entry, looked up): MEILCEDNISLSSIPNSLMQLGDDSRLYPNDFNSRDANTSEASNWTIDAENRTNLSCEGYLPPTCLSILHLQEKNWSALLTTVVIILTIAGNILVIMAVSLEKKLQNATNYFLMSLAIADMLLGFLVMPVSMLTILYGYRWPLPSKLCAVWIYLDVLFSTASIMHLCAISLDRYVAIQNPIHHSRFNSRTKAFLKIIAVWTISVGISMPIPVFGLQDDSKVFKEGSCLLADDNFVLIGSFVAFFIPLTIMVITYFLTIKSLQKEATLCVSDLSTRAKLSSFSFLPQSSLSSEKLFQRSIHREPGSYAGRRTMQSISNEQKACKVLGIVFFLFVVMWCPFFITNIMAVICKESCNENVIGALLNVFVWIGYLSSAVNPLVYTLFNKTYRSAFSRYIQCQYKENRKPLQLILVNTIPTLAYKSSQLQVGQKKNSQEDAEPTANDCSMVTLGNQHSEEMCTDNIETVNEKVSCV

The assay addresses 5-hydroxytryptamine receptor 2A (Mus musculus) (UniProt P35363). The assay is described as follows: mouse HTR2A agonists, beta-arrestin recruitment, confirmation, cell-based, luminescence, CHO-K1 PathHunter, triplicate (AID 624381). The settings on record: at 7.6 µM, active compounds read high, DMSO 0%, 30 µM serotonin 100%. Background: Recruitment of arrestin is a read-out of receptor activation apart from second messengers.
As for `Fc1ccc2[nH]c3c(N4CCSCC4)ncnc3c2c1`, the activation was 3.26%.

With `N/C(=N\S(=O)(=O)c1cc(C(F)(F)F)cc(C(F)(F)F)c1)c1cccs1`, the activation is -1.99%.

As to `Nc1cc(C(=O)N2CCN(c3ccccc3Cl)CC2)ccc1N1CC2CC(C1)c1cccc(=O)n1C2` (stereo not drawn), the activation was -1.89%.

Consider `O=C(Cc1ccccc1)n1nc(-c2ccccc2)nc1NCc1ccco1`, for which the activation was 4.58%.

Regarding `COc1ccc2c(Cl)c(-c3nnco3)sc2c1`, the activation is -2.25%.

For `CSc1nsc(SCC(=O)Nc2cc(C(=O)O)ccc2C)n1`, the activation was 1.2%.

Take `Cc1ccccc1CSCC(=O)NC(=O)NC(C)(C)C`: the activation is -3.39%.

Take `Cc1ccc(C(=O)N/C(=C/c2cccs2)C(=O)N2CCCCC2)cc1`: the activation was -4.44%.

Turning to `CCOc1ccc(/C(O)=C2\C(=O)C(=O)N(c3ccc(OC)cc3)C2c2ccccc2[N+](=O)[O-])cc1` (stereo not drawn), the activation is 1.71%.

As to `O=C(Cc1ccsc1)N1CCN(S(=O)(=O)c2cc(C(F)(F)F)cc(C(F)(F)F)c2)CC1`, the activation is -3.88%.

For the compound `Cc1[nH]c2ccccc2c1CCN(Cc1cccs1)C(=S)NC(C)(C)C`, the activation was 4.41%.

Take `Cn1c2c(c(=O)n(C)c1=O)C(c1ccc(O)cc1)Nc1ccccc1O2` (stereo not drawn): the activation is -3.78%.

As to `Cc1cc(C)n(S(=O)(=O)c2cccc([N+](=O)[O-])c2)n1`, the activation was -4.03%.

Regarding `COc1ccccc1Nc1nnc(SC(C)C(=O)NC2CC2)s1` (stereo not drawn), the activation was -1.26%.

On to `Cc1cc([N+](=O)[O-])ccc1NC1CCCC1`, for which the activation is 13.5%.

With `COC(=O)Cn1nc(-c2ccccc2)c2cc(Cl)ccc21`, the activation is -5.87%.

As to `C/C(=N\NC(=O)COc1c(C)cccc1C)c1cccs1`, the activation was -2.38%.

For the compound `O=C1CCc2cc(S(=O)(=O)N3CCC(C(=O)NCc4ccccc4Cl)CC3)ccc2N1`, the activation was -6.01%.

With `C=CCn1c(=NC(=O)c2cccs2)sc2cc(NC(C)=O)ccc21`, the activation was -1%.

Take `C[C@@H]1ON(C)[C@H]2C[C@H]3c4cc(N5CCN(C)CC5)ccc4CCN3C(=O)[C@@H]12`: the activation is 4.65%.

For the compound `O=C(O)C1C2C=CC(O2)C1C(=O)NCCc1cccc(Cl)c1` (stereo not drawn), the activation is 4.65%.

`Cc1cccc(CN2CCN(C3CN(Cc4cn(Cc5cc(C)cc(C)c5)nn4)S(=O)(=O)C3)CC2)c1` (stereo not drawn): the activation was 8.35%.

As for `CCOC(=O)c1cc(-c2ccccc2C)n(Cc2cc(C)no2)n1`, the activation is 2.4%.

`Cc1cc(C(=O)OCC(=O)N2c3ccccc3NC(=O)C2(C)C)c(C)n1-c1ccccc1`: the activation is -2.45%.

For the compound `O=C(NCCCN1CCN(c2ccccc2F)CC1)C1CCC(=O)N1C1CCCCC1` (stereo not drawn), the activation was 41.4% (active).

With `CC(=O)c1ccc(OCC(=O)N(C)C2CCS(=O)(=O)C2)cc1` (stereo not drawn), the activation is -3.74%.

Take `Cc1cccnc1C(NC(=O)C1CCN(Cc2ccc(Cl)c(Cl)c2)CC1)c1ccc(Cl)cc1` (stereo not drawn): the activation was -7.94%.

In the case of `O=C(c1ccco1)N1CCN(CCOc2ccccc2)CC1`, the activation is 34.5% (active).

On to `Cc1ccc2nc(-c3ccncc3)cc(C(=O)Nc3ccncc3)c2c1`, for which the activation was 12.6%.

As to `CCn1cc(C(=O)OCC(=O)Nc2cccc(C)c2)c(=O)c2ccc(C)nc21`, the activation was -1.9%.

Take `CCCCNc1c(-c2cccc(Sc3ccc(OC)cc3)c2)nc2ccccn12`: the activation is 5.41%.

For `CC(=O)N1c2ccc(S(=O)(=O)N3CCC(C(=O)NC4CCCCC4C)CC3)cc2CC1C` (stereo not drawn), the activation was -5.72%.

On to `CN(C)[C@@H]1C(=O)C(C(N)=O)=C(O)[C@@]2(O)C(=O)C3=C(O)c4c(O)ccc(Cl)c4[C@@H](O)[C@H]3C[C@@H]12`, for which the activation is 40.1% (active).

For `COc1ccc(C2c3[nH]c4ccccc4c3C[C@H]3C(=O)N(CC(C)C)CC(=O)N23)c(OC)c1` (stereo partly drawn), the activation was 0.84%.

On to `Cc1ccc(S(=O)(=O)N2CCN(c3ncnc4ccccc34)CC2)cc1`, for which the activation is 9.56%.

Turning to `CSc1ncnc2c1ncn2CCCNCc1cccs1`, the activation is -4.72%.

Take `Cc1ccc(CN2CCN(c3ncccn3)CC2)c(C)c1`: the activation is 118% (active).

Regarding `O=C(Nc1ccc2c(c1)[C@@H]1C[C@@H](CC(=O)N3CCCCC3)O[C@@H](CO)[C@@H]1O2)NC1CCCCC1`, the activation is -4.45%.
